High-throughput results: PubChem, National Center for Advancing Translational Sciences (NCATS)
In the library only some 19% were active in any assay of this set; here they are far more common.
TDP1 cell noCPT: qHTS for Inhibitors of human tyrosyl-DNA phosphodiesterase 1 (TDP1): qHTS in cells in absence of CPT. DT40 Tdp1-/- hTDP1 cells, no CPT, ATP luminescence, 48 h. Potency, µM (top dose mostly 46.2 µM), actives largely listed as inhibitors. actives 15% (n = 420,000); further: nearly all actives have a fitted effect of over 55% in size
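Chicken DT40 Tdp1-/- cells complemented with human TDP1, screened without camptothecin (DMSO vehicle only), 400 cells/well. Compounds pin-transferred, cells incubated at 37 °C for at least 48 hr. Growth read as ATP-dependent luminescence (CellTiter-Glo, 30 min at RT).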
HT1080-NT tox: qHTS for induction of synthetic lethality in tumor cells producing 2HG: qHTS for the HT-1080-NT fibrosarcoma cell line | Potency, µM (titrated, usually from 46.1 µM), actives largely listed as cytotoxic | HT-1080-NT fibrosarcoma viability, CellTiter-Glo ATP luminescence, 48 h | actives 1.6% (n = 360,000) | AID 686970, 2013;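 further: NT is the 2HG producing partner of a matched IDH1 knockdown line; nearly all actives have a fitted effect of over 55% in size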
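Read-out is CellTiter-Glo luminescence after 10 minutes at room temperature, following 48 hours' compound treatment of HT-1080-NT cells (750 cells/well, RPMI, 5% FBS, 37 degrees C).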
DT40 TDP1 CPT: qHTS for Inhibitors of human tyrosyl-DNA phosphodiesterase 1 (TDP1): qHTS in cells in presence of CPT; actives 12% (n = 420,000); Potency, µM (doses to about 46.2 µM), hits mostly inhibitors; chicken DT40 Tdp1-/-;hTDP1 cells + 20 nM CPT, ATP luminescence, 48 h; further: nearly all actives have a fitted effect of over 55% in size
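Chicken DT40 Tdp1-/- cells complemented with human TDP1, 400 cells/well, exposed to compounds plus 20 nM camptothecin for at least 48 h at 37 C; viability read as ATP content by CellTiter-Glo luminescence.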
IL1B secr inh: qHTS for Inhibitors of Inflammasome Signaling: IL-1-beta AlphaLISA Primary Screen; THP-1 LPS/ATP IL-1B secretion, AlphaLISA, 16 h; active compounds read low; activity change, % at 57.5 µM; actives 4.7% (n = 360,000); in the data active means activity change below about -50%; inconclusive means mostly about -30% to -49%
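Secreted IL-1B measured by AlphaLISA bead assay after 16 h compound exposure of THP-1 cells; compounds (final up to 57.5 uM) added 1 h before LPS (250 ng/mL) and ATP (1.25 mM) stimulation; lower signal means less secretion.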
HT1080 IDH1KD tx: qHTS for induction of synthetic lethality in tumor cells producing 2HG: qHTS for the HT-1080-IDH1KD cell line; HT-1080 IDH1 knockdown viability, ATP luminescence, 48 h; actives 2% (n = 360,000); Potency, µM (top dose mostly 46.1 µM), most hits filed as cytotoxic; AID 686971, 2013
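CellTiter-Glo luminescence after 48 h compound exposure at 37 degrees C of IDH1-knockdown HT-1080 cells in 5% FBS RPMI. %Activity scaled between DMSO wells and cell-free media wells, with curves fitted and assigned curve classes.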
Hits are given with their value; – = inactive; ? = inconclusive; · = not tested or not shown; ! = not active in a repeat; [ ] = dose if it differs, or a comment. Unless noted, the call rests on the fitted dose curve; in most records, active means well fitted curve in the direction sought with a large enough effect; inconclusive means small, poorly fitted or top-dose-only effect, or another doubt; inactive means no such curve, though single readings can be large; an effect the other way counts as inactive or inconclusive.

SMILES	TDP1 cell noCPT	HT1080-NT tox	DT40 TDP1 CPT	IL1B secr inh	HT1080 IDH1KD tx
Cc1ccc(SCc2cc(=O)[nH]c(Nc3nc(C)c4ccccc4n3)n2)cc1	?	–	11.6µM	–	–
CCOc1ccc(CCN2C(=S)N([C@@H](Cc3ccc(O)cc3)CN3CCC[C@@H]3CN3C(=S)NC[C@@H]3CC(C)C)C[C@@H]2Cc2ccccc2)cc1	5.2µM	–	4.6µM	–	–
CCOC(=O)Cc1csc(NC(=O)C(NC(=O)C2CCCCC2)C(C)C)n1 (centres undefined)	?	?	–	–	–
Cc1cc(C)c(N2CCN(S(=O)(=O)N3CCCCCC3)CC2)c(C)c1	18.4µM	?	?	–	?
COCc1cccc(-c2csc(C(C)(NC(C)=O)c3ccccc3)n2)c1 (centres undefined)	18µM	–	23µM	–	–
CCCCCCn1c(=O)n2n(c1=O)C[C@]1(OC(=O)NCc3ccccc3)CN(S(=O)(=O)c3ccc(C)cc3)C[C@]1(O)C2	15µM	–	?	–	–
CCC(C)(C)NC(=O)C(c1ccncc1)N(C(=O)Cn1nnc2ccccc21)c1cc2c(cc1C(C)=O)OCO2 (centres undefined)	–	–	–	–	–
O=C1c2nccnc2C(=O)N1c1ccc(C(F)(F)F)cc1	–	–	–	–	–
O=C(NCc1ccc(Cl)cc1)c1cnc2sc(N3CCOCC3)nn2c1=O	–	·	?	·	·
N#Cc1ccc(NC(=S)NC(=O)CCc2ccc(S(=O)(=O)N3CCOCC3)cc2)cc1	?	–	13µM	–	–
COc1ccc(/C=C/c2cccc[n+]2C)c(O)c1	18.4µM	–	?	–	–
COC(=O)c1ccc(-c2ccc(/C=N/N3C(=O)C4C5C=CC(CC5)C4C3=O)o2)cc1 (centres undefined)	–	–	–	–	–
CC(O)CC(=O)NOCc1ccccc1 (centres undefined)	–	–	–	–	–
CN(C1CCCCC1)S(=O)(=O)c1ccc2c(c1)c(=O)c(C(=O)NCc1ccc(F)cc1)cn2C	–	·	?	·	·
CCc1ccc(OCC(=O)NC(NC(=S)Nc2ccccc2OC)C(Cl)(Cl)Cl)cc1 (centres undefined)	?	–	?	–	–
CCCCOc1ccc(NC(=O)C(=O)NCCCn2ccnc2)cc1	18.4µM	–	?	–	–
Cc1ccc2oc(=O)c3cc(C(=O)N4CCN(c5ccccc5)CC4)sc3c2c1	–	·	–	·	·
CN(C(=O)CSc1nnc(-c2ccc(F)cc2)c2ccccc12)C1CCS(=O)(=O)C1 (centres undefined)	–	–	–	-90.7	?
Cc1ccc(S(=O)(=O)Nc2cccc(C(=O)NCCCn3ccnc3)c2)cc1F	–	–	–	–	–
C=CCOC(=O)C1=C(C)Nc2nc3ccccc3n2C1c1ccncc1 (centres undefined)	–	–	?	–	–
COc1ccc(-c2cn3c(n2)sc2cc(C(=O)NCCc4ccc(OC)cc4OC)ccc23)cc1	9.2µM	·	7.3µM	·	·
Cc1cc(C(=O)CSc2nc3ccc(Cl)cc3[nH]2)c(C)n1CC1CCCO1 (centres undefined)	5.8µM	–	9.2µM	–	?
CCOc1ccc(S(=O)(=O)n2c(C)nc3ccccc32)cc1	21µM	?	?	–	–
CCOC(=O)/C(C#N)=C1\C(=O)N(Cc2ccccc2)c2ccccc21	9.2µM	–	9.2µM	–	–
CCCS(=O)(=O)Nc1cccc(-c2ccc3nnc(C)n3n2)c1	?	–	?	–	–
SMILES	TDP1 cell noCPT	HT1080-NT tox	DT40 TDP1 CPT	IL1B secr inh	HT1080 IDH1KD tx
CN(C)c1cccc(CNC(=O)c2ccc3sc([C@@H]4O[C@H](CO)[C@H](O)[C@H](O)[C@H]4O)nc3c2)c1	–	–	–	–	–
CCCCN1CCc2c([nH]c3c(C)cccc23)C1=O	?	–	29.1µM	–	–
Cc1ccc(C(=O)N2CCC(C(=O)c3c(C)cc(C)cc3C)CC2)cc1	?	–	?	–	–
COC(=O)c1noc(C)c1-c1ccnn1C(=O)c1ccc(C)cc1	–	–	–	–	–
Cc1nn2c(=O)cc(COC(=O)c3cccc(NC(=O)c4cccs4)c3)nc2s1	12µM	·	12µM	·	·
CC(=O)N1c2c(cc(Br)cc2S(=O)(=O)NCc2cccnc2)CC1C (centres undefined)	–	–	–	–	–
Nc1ccccc1C(=O)NCCCN1CCN(c2cccc(Cl)c2)CC1	–	–	–	?	–
CN1CCN(CCOc2ccc(-c3ccccc3)cc2)CC1	?	–	?	-59.5	–
NC(=S)N/N=C\c1c(OCc2ccccc2Cl)ccc2ccccc12	?	–	6.5µM	–	–
CC(C)(C)c1cnnn1-c1ccc(NC(=O)c2ccc3c(c2)OCO3)cc1	21µM	–	?	–	–
COCCNC(=O)c1cc(-c2cccs2)on1	23µM	–	?	–	–
O=C(CNS(=O)(=O)c1ccc2ccccc2c1)OCc1csc(-c2ccccc2)n1	21µM	–	?	–	–
CC(=O)N1CCN(S(=O)(=O)c2cccc(C(=O)OCC(=O)NCc3ccccc3Cl)c2)CC1	–	–	–	–	–
C[C@H]1CN([C@@H](C)CO)C(=O)Cc2cc(NC(=O)C3CC3)ccc2O[C@H]1CN(C)Cc1ccc(C(=O)O)cc1	–	–	–	–	–
CCn1c(N2CCN(S(=O)(=O)c3ccc(OC)cc3)CC2)nc2ccccc21	?	–	?	-66	?
CCOc1ccc(-c2cc(NC(=O)Nc3cccc(C(C)=O)c3)c(C(=O)OC)s2)cc1	–	·	23µM	·	·
CN1CCc2c(c3ccccc3n2Cc2ccccc2)C1	18µM	?	16µM	–	16µM!
CCN(CC)C(=O)[C@H]1CC(CC(=O)NCc2cccc(C(F)(F)F)c2)C(=O)N2CCc3c([nH]c4ccccc34)[C@]12C (some centres undefined)	21µM	–	15µM	?	–
CC1CCN2c3cc(Cl)ccc3CC3(C(=O)OC(C)(C)OC3=O)C2C1 (centres undefined)	–	·	–	·	·
COc1cc(C(=O)N(C)C2CCCN(Cc3ccccc3F)C2)cc(OC)c1OC (centres undefined)	–	–	–	–	–
Cc1cc(OCC(=O)NCCc2c[nH]c3ccccc23)c2c(C)c(C)c(=O)oc2c1	?	–	?	–	–
COc1ccc(S(=O)(=O)N2CCCC(C(=O)NCCC3=CCCCC3)C2)cc1 (centres undefined)	?	–	–	–	–
CCOC(=O)CNC(=O)C(Cc1ccccc1)NS(=O)(=O)c1cccs1 (centres undefined)	–	–	–	–	–
COC(=O)c1ccc(NCc2cc(O)ccc2O)cc1O	3.3µM	?	5.2µM	-104	?
CC1=C(C(=O)Nc2ccc(C)cc2C)C(c2ccccc2F)n2nc(SCC(=O)c3ccc(C)cc3)nc2N1 (centres undefined)	15µM	·	18µM	·	·
O=C(COC(=O)c1ccc(CO)cc1)Nc1ccc2ccccc2c1	–	–	–	–	–
CCN(CC)S(=O)(=O)c1ccc(OC(C)C)c(NC(=O)c2c3c(nc4ccccc24)CCN(Cc2ccccc2)C3)c1	11.6µM	–	13µM	–	–
Cc1c(Cl)cccc1NC(=O)CCn1cnnn1	–	·	–	·	·
CCCc1cc(C(=O)OCC(=O)N2CCN(c3ccc(OC)cc3)CC2)sc1C	?	–	?	–	–
Cc1ccc(C(=O)[C@@H]2[C@H]3C4COC(O4)C(=O)[C@@H]3[C@H]3C=Cc4ccccc4N32)cc1 (some centres undefined)	–	·	–	·	·
